Key:
Experiment in all cases: DAPPL (digital affinity profiling via proximity ligation, sequencing); 10 mM Tris-HCl pH 7.5, 50 mM NaCl, 1 mM DTT, 4% glycerol, room temperature, 30 min; GST-TFs on glutathione beads, 16-mer random dsDNA library, 0.1% formaldehyde crosslink after washing; high values mean tight binding
Conditions in all cases: protein: recombinant; tags: N-terminal GST; dsDNA, one strand shown
FLI1 = target: T1, FLI1 (Homo sapiens, UniProt Q01543 1-452)
T1 sequence: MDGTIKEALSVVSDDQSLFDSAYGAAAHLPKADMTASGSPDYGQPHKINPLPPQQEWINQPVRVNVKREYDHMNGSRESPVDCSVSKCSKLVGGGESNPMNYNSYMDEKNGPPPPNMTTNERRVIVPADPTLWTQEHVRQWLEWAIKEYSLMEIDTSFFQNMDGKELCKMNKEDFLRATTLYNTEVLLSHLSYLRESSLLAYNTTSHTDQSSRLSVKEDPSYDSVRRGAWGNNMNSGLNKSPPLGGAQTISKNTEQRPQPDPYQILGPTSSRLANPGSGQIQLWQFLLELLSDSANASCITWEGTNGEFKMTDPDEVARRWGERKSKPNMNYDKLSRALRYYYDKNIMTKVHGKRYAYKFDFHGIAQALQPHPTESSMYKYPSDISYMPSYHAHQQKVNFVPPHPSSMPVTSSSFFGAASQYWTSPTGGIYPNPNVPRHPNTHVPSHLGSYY
Method in brief: (§1)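 Human transcription factors carrying a GST fusion were produced in yeast, bound to glutathione beads, tagged with DNA barcodes and pooled together with a tag-only sample. Each pool was held with 200 nmole of a random double-stranded 16-mer DNA library in Tris/NaCl/DTT/glycerol buffer for 30 min at room temperature, then washed, crosslinked in 0.1% formaldehyde, proximity-ligated with BsaI/T4 ligase (1 h, 37 °C), PCR-amplified and sequenced on an Illumina NextSeq500. Binding signal is the read frequency of each hexamer for a given factor divided by its frequency in the tag-only sample.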

ELK1 = target: T2, ELK1 (Homo sapiens, UniProt P19419 1-428)
T2 sequence: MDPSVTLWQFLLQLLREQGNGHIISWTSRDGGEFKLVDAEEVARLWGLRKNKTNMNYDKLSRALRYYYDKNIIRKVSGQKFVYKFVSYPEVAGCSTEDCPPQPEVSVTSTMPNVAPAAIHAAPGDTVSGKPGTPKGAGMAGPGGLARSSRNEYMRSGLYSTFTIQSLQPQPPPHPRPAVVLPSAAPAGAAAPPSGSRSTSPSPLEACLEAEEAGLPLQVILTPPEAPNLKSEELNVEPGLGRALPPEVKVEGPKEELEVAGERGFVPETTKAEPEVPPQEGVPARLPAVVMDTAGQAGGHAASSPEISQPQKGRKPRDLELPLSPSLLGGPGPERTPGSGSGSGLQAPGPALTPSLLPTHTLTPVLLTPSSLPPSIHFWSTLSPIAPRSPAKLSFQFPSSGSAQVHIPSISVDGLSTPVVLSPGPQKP
Method in brief: as §1

GABPA = target: T3, GABPA (Homo sapiens, UniProt Q06546 1-454)
T3 sequence: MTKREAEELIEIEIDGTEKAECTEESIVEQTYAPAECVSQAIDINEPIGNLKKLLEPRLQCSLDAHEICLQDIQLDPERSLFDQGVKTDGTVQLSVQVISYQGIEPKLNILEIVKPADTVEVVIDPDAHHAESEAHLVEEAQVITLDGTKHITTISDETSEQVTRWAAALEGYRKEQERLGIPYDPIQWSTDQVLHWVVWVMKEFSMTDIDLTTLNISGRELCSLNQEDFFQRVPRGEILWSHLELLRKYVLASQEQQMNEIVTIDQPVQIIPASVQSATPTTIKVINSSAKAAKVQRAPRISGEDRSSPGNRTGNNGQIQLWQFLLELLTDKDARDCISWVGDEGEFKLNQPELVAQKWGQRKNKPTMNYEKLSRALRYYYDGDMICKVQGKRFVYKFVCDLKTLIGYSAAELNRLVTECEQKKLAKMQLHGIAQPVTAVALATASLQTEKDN
Method in brief: as §1

ERG = target: T4, ERG (Homo sapiens, UniProt P11308 1-479)
T4 sequence: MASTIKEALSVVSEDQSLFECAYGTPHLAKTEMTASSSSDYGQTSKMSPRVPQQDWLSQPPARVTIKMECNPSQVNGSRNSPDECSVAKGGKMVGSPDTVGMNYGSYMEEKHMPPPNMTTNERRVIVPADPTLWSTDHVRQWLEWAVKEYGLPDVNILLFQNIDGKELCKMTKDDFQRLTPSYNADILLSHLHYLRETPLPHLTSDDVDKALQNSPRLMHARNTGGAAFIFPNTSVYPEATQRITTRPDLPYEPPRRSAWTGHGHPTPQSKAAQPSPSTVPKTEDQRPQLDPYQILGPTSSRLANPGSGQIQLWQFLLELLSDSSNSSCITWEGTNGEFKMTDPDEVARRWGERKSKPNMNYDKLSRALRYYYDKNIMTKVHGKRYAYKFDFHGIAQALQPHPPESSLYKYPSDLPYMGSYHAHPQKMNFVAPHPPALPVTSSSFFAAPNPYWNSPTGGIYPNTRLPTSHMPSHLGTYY
Method in brief: as §1

ELF1 = ELF1 (Homo sapiens, UniProt P32519 1-619)
Chain of ELF1 (P32519 whole entry): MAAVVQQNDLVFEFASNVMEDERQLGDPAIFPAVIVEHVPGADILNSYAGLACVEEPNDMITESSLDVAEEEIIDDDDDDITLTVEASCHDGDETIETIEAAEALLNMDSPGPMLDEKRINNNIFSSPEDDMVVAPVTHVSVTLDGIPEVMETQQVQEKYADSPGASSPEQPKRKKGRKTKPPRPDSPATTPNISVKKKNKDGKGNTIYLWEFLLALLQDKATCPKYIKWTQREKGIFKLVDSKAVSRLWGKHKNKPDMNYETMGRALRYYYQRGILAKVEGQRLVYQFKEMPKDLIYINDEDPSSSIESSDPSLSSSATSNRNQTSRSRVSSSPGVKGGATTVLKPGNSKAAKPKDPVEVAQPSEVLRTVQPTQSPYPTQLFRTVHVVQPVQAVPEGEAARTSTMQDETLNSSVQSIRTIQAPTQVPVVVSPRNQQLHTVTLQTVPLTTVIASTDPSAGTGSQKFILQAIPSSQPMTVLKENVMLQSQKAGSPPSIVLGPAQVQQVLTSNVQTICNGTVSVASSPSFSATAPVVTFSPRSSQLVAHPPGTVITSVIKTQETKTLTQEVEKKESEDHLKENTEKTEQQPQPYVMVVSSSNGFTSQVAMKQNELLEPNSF
Method in brief: as §1

EHF = target: T5, EHF (Homo sapiens, UniProt Q9NZC4 1-300)
T5 sequence: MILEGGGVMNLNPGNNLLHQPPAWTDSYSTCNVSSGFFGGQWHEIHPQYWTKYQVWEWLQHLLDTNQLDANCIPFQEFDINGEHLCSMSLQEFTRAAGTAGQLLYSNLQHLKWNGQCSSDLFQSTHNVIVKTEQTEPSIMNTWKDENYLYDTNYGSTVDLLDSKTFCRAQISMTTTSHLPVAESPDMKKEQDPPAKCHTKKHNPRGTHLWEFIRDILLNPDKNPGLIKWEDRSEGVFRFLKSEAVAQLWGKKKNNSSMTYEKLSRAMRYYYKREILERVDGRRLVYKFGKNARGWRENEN
Method in brief: as §1

SPI1 = SPI1 (Homo sapiens, UniProt P17947 1-270)
Method in brief: as §1

SPIB = SPIB (Homo sapiens, UniProt Q01892 1-262)
Chain of SPIB (Q01892 whole entry): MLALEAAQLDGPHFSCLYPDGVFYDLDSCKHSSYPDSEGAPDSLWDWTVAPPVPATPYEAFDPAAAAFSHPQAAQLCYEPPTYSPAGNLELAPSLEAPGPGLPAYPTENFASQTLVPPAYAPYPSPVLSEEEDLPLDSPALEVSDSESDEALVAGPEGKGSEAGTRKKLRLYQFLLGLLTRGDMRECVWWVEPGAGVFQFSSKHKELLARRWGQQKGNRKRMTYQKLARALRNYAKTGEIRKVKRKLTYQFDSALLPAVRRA
Method in brief: as §1

ELK3 = target: T6, ELK3 (Homo sapiens, UniProt P41970 1-407)
T6 sequence: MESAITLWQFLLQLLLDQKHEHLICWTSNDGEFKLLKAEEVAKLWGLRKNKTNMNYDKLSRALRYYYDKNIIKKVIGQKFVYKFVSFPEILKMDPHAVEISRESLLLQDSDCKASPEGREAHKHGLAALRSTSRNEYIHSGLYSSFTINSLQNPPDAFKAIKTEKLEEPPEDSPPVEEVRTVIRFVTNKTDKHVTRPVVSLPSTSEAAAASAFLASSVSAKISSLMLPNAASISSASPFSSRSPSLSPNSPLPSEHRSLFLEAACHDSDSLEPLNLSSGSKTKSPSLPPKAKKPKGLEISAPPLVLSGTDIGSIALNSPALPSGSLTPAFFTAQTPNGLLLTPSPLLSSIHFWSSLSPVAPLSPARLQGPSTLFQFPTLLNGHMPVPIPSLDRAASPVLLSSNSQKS
Method in brief: as §1

FEV = target: T7, FEV (Homo sapiens, UniProt Q99581 1-238)
T7 sequence: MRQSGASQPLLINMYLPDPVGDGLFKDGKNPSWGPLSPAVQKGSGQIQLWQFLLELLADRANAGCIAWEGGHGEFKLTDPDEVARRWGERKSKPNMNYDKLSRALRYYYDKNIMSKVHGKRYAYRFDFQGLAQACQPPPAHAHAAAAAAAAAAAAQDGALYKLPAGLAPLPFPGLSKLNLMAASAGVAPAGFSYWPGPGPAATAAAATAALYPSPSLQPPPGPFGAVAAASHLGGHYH
Method in brief: as §1

In the case of AAACCG, the binding signal (FLI1) was 1.05 fold enrichment (6-mer frequency, TF over GST control), the binding signal (ELK1) was 1.05 fold enrichment (6-mer frequency, TF over GST control) and the binding signal (GABPA) was 1.07 fold enrichment (6-mer frequency, TF over GST control). For the same sequence, the binding signal (ERG) was 1.13 fold enrichment (6-mer frequency, TF over GST control), the binding signal (ELF1) was 1.12 fold enrichment (6-mer frequency, TF over GST control) and the binding signal (EHF) was 1.08 fold enrichment (6-mer frequency, TF over GST control). For the same sequence, the binding signal (SPI1) was 1.25 fold enrichment (6-mer frequency, TF over GST control), the binding signal (SPIB) was 1.05 fold enrichment (6-mer frequency, TF over GST control) and the binding signal (ELK3) was 1.09 fold enrichment (6-mer frequency, TF over GST control). The binding signal (FEV) was 1.33 fold enrichment (6-mer frequency, TF over GST control).

— article PMC7862700, “An all-to-all approach to the identification of sequence-specific readers for epigenetic DNA modifications on cytosine”
